# Results as given in PubChem BioAssay.
# Calls of active or inactive are those of the source.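 Rule for the calls: active = compounds killing one labelled cell type while sparing the other, by normalised counts and ratio limits, not self-fluorescent; inactive = the rest.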
# Assay: differential killing of epithelial or mesenchymal cells, primary screen, imaging, PC-3E GFP, TEM4-18 mCherry, co-culture (AID 1345086);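 note: cells exposed to compound for 72 h before imaging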;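 for red/green cell ratio (normalised): normalised mesenchymal count divided by normalised epithelial count so high means epithelial killing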
# Conditions: imaging cell counts, at 1 µM; for red/green cell ratio (normalised): actives lie on both sides, counts scaled to control wells, 1 = unselective
# [1] = measured here: epithelial PC-3E GFP cell survival
# [2] = measured here: mesenchymal TEM4-18 mCherry cell survival
Compound,red/green cell ratio (normalised),normalised cell number [1],normalised cell number [2]
CCCCCCCCCCCC[C@H](C(=O)O)[C@@H](C)C(=O)O,1.15 (inactive),0.84,0.97
CC(C)CCCC(C)[C@H]1CCC2C3C(=O)C=C4C[C@@H](O)CC[C@]4(C)C3CC[C@@]21C (some centres undefined),0.98 (inactive),0.98,0.95
C[C@H]1CC[C@@H](C(C)(C)O)CC2=C1CC[C@@H]2C,1.27 (inactive),0.71,0.91
COC(=O)C[C@@H]1C2(C)C(=O)[C@@H](CC3=C4CC(O)O[C@@H](c5ccoc5)[C@]4(C)CCC32)[C@H](O)C1(C)C (some centres undefined),1.16 (inactive),0.99,1.14
COC(=O)C1O[C@H](OC)[C@@H](OCc2ccccc2)[C@@H](OCc2ccccc2)C1O (some centres undefined),1 (inactive),1.14,1.15
CC(=O)O[C@H]1CCC2(C)C3=C(CCC2C1(C)C)[C@@]1(C)CC[C@@H](C(C)CCC=C(C)C)[C@]1(C)CC3 (some centres undefined),1.21 (inactive),0.67,0.81
C[C@H]1[C@H](OC(=O)CCC(=O)O)O[C@@H]2O[C@]3(C)CC[C@H]4[C@H](C)CC[C@@H]1[C@@]24OO3,0.81 (inactive),0.68,0.55
CC(C)(O)[C@@H]1CC[C@](C)([C@H]2[C@@H](O)C[C@@]3(C)C4C[C@H](O[C@@H]5O[C@H](CO)[C@@H](O)[C@H](O)[C@H]5O)C5C(C)(C)[C@@H](O[C@@H]6OC[C@@H](O)[C@H](O)[C@H]6O)CC[C@@]56C[C@@]46CC[C@]23C)O1 (some centres undefined),0.94 (inactive),0.98,0.92
O=C(N[C@@H](Cc1ccc(O)cc1)C(=O)O)OCc1ccccc1,0.96 (inactive),1.09,1.04
O=C(/C=C/c1ccccc1)O[C@H]1C[C@@H](O)[C@]2(O)C=CO[C@@H](O[C@@H]3O[C@H](CO)[C@@H](O)[C@H](O)[C@H]3O)C12 (some centres undefined),1.09 (inactive),0.87,0.95
COC(=O)[C@@H]1C(O)CC[C@H]2CN3CCc4c([nH]c5ccccc45)[C@@H]3C[C@@H]21 (some centres undefined),1.2 (inactive),0.88,1.07
COC(=O)C[C@@H]1C2(C)C(=O)[C@@H](CC3C2CC[C@]2(C)C3CC(=O)O[C@H]2c2ccoc2)[C@H](OC(C)=O)C1(C)C (some centres undefined),0.92 (inactive),1.04,0.95
COC1=CC(=O)C[C@@H](C)[C@]12Cc1c(Cl)c(OC)cc(OC)c1C2=O,0.76 (inactive),1.33,1.01
